Results filed as inconclusive are left out. Calls of active or inactive are those of the source. The call rests on the fitted dose curve; in most records, active means well fitted cell-killing curve with a large enough effect; inconclusive means small, poorly fitted or top-dose-only effect; inactive means flat fitted curve, though single readings scatter.
Potency means the concentration at half of the fitted maximal effect.

This assay in a line: Cellular viability qHTS for adrenocortical cancer (ACC) cell line NCI-H295R (AID 1963990). Further: nearly all actives have a fitted effect of over 60% in size. The following applies: CellTiter-Glo ATP luminescence, 48 h; series mostly up to 46.1 µM. The method, boiled down:
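IC50 and maximal efficacy derive from four-parameter logistic modelling of titration curves, with reads scaled between DMSO-only wells (0%) and doxorubicin hydrochloride (100% inhibition). Compounds spanned up to 46 uM over 48 h.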
With `Cc1nc([C@](C)(O)CO)sc1-c1cnc(N)c(O[C@H](C)c2cc(F)ccc2-n2nccn2)c1`, the Potency was 2.82 µM (active).
As for `CNCC[C@H](Oc1cccc2ccccc12)c1cccs1`, the figure is 18.4 µM (active).
Turning to `CCCc1ccc(OCC(=O)N2CCN(C(=O)COc3ccc(CCC)cc3OC)CC2)c(OC)c1`, the Potency result is “inactive”.
Next, `CC1=C(/C=C/C(C)=C/C=C/C(C)=C/C(=O)Nc2ccc(O)cc2)C(C)(C)CCC1`: 4.61 µM (active); `CCCOc1ccc(CCc2nc3cc(-c4c(C)noc4C)ccc3n2CCN2CCOCC2)cc1`: 22.4 µM (active); `O=C(/C=C/c1ccccc1)NCCO`: 14.6 µM (active).
Consider `COc1ccc(S(=O)(=O)N[C@@H](CNc2nc(C)nc(N3CCC(c4ccc5c(n4)NCCC5)CC3)c2C)C(=O)O)cc1`, for which the Potency result is “inactive”.
Regarding `Fc1ccc2[nH]ccc2c1-c1nc(N2CCOCC2)c2sc(CN3CCN(CC4CC4)CC3)cc2n1`, the Potency is 31.6 µM (active).
On to `CCN(CC)CCNc1ccc(CO)c2sc3ccccc3c(=O)c12`, for which the Potency is 1.03 µM (active).
For the compound `O=C(NOCCO)c1ccc2cncn2c1Nc1ccc(I)cc1F`, the Potency entry is “inactive”.
For `CC(C)[N+](C)(C)CC(O)COc1cccc2ccccc12` (stereo not given), the Potency result was “inactive”.
Next, `CCN(C)S(=O)(=O)Nc1ccc(F)c(C(=O)c2c[nH]c3ncc(-c4cnc(C5CC5)nc4)cc23)c1F`: 28.2 µM (active); `NC(N)=NN=C(/C=C/c1ccc([N+](=O)[O-])o1)/C=C/c1ccc([N+](=O)[O-])o1`: 1.03 µM (active).
In the case of `CC[C@H](NC(=O)[C@H](C)NC)C(=O)N1C[C@@H](O)C[C@H]1Cc1c(-c2[nH]c3cc(F)ccc3c2C[C@@H]2C[C@H](O)CN2C(=O)[C@H](CC)NC(=O)[C@H](C)NC)[nH]c2cc(F)ccc12`, the Potency result was “inactive”.
In the case of `Nc1ncc(C(=O)NC2CN(C(=O)C3CC3)C2)c2ccc(-c3cccc(F)c3)nc12`, the Potency result was “inactive”.
With `CN1CCN(c2ccc(Nc3ncc4cc(C#N)c(=O)n(C5CCCC5)c4n3)cc2)CC1`, the Potency entry was “inactive”.
On to `COC(=O)[C@H]1[C@@H](O)[C@@]2(O)c3c(OC)cc(O[C@@H]4O[C@@H]([C@@H](O)CO)CO[C@H]4OC)cc3O[C@@]2(c2ccc(OC)cc2)[C@@H]1c1ccccc1`, for which the Potency result was “inactive”.
For the compound `C=C1C(=O)O[C@@H]2[C@H]3O[C@]3(C)CC/C=C(\C)CC[C@@H]12`, the Potency was 10 µM (active).
For the compound `CCNC(=O)NCCCOc1cccc(CN2CCCCC2)c1`, the Potency entry was “inactive”.
As for `O=C(Oc1cccc2cccnc12)c1ccccc1`, the figure is 23.1 µM (active).
For the compound `CC(=O)Oc1ccc2c(c1)CC[C@@H]1[C@@H]2CC[C@]2(C)[C@@H](O)CC[C@@H]12`, the Potency was 18.4 µM (active).
For `O=c1cc(-c2ccccc2)oc2ccccc12`, the Potency entry is “inactive”.
Take `CN(C(=O)CN(CCO)CC(=O)N(C)C(C)(C)Cc1ccccc1)C(C)(C)Cc1ccccc1`: the Potency was 23.1 µM (active).
Regarding `Cc1ccc(C(=O)OCc2ccc([C@@H](CN)C(=O)Nc3ccc4cnccc4c3)cc2)c(C)c1`, the Potency is 11.3 µM (active).
On to `CCC(=O)c1ccc2c(c1)N(CCCN(C)C)c1ccccc1S2`, for which the Potency was 14.6 µM (active).
On to `CC1CCc2cc(F)cc3c(=O)c(C(=O)O)cn1c23` (stereo not given), for which the Potency result is “inactive”.
As for `O=C(N/N=C/c1ccc([N+](=O)[O-])o1)c1ccc(O)cc1`, the figure is 7.31 µM (active).
For `CCNCCS(=O)(=O)NC[C@@]1(c2ccccc2)SC(NC(=O)C(C)(C)C)=NN1C(=O)C(C)(C)C`, the Potency was 0.316 µM (active).
As for `COc1ccc2[nH]c(S(=O)Cc3ncc(C)c(OC)c3C)nc2c1` (stereo not given), the entry is “inactive”; as for `COCCOc1ccc(N2CCN(CCn3ncc4c3nc(N)n3nc(-c5ccco5)nc43)CC2)cc1`, “inactive”; as for `O=C(O)c1ccccc1Nc1cccc(C(F)(F)F)c1`, “inactive”.
Next, `O=C(OCCOCCO)c1ccccc1Nc1cccc(C(F)(F)F)c1`: 25.9 µM (active).
Take `COC(=O)C(c1ccccc1Cl)N1CCc2sccc2C1` (stereo not given): the Potency entry was “inactive”.
On to `Cc1cc2cc(Oc3ccnc(Nc4cccc(CS(=O)(=O)NCCN(C)C)c4)n3)ccc2[nH]1`, for which the Potency was 25.1 µM (active).
Next, `c1cc(-c2cnn3cc(-c4ccc(N5CCNCC5)cc4)cnc23)c2cccnc2c1`: 6.31 µM (active); `O=C(NOCC(O)CO)c1ccc(F)c(F)c1Nc1ccc(I)cc1F` (stereo not given): “inactive”; `CN1CCCN=C1COC(=O)C(O)(c1ccccc1)C1CCCCC1` (stereo not given): “inactive”.
For the compound `CO/N=C(/C(=O)N[C@@H]1C(=O)N2C(C(=O)OCOC(=O)C(C)(C)C)=C(C)CS[C@H]12)c1csc(N)n1`, the Potency result was “inactive”.
With `O=C(O)CNC(=O)CNC(=O)CNC(=O)CSC(=O)c1ccccc1`, the Potency result was “inactive”.
As for `CC(=O)Nc1cc(Oc2ccc3c(nc(Nc4ccc(F)cc4F)n3C)c2C)ccn1`, the figure is 2.24 µM (active).

Source of the values: PubChem BioAssay (NCATS).
